# Bioassay records as filed in PubChem.
# CYP2C19 inhib = human CYP2C19 inhibition; P33261; CYP2C19 Supersomes, luciferin-H EGE luminescence, 30 min; inhibition, % at 5 µM; actives 21% (n = 96,000);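 active means CYP2C19 inhibition above a set limit at 5 µM in the primary screen, cut at about 50% in these data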;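 further: plate controls were negative control wells for no effect and 2.5 mM tranylcypromine positive control for full effect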
# Target sequence (P33261 whole entry, looked up): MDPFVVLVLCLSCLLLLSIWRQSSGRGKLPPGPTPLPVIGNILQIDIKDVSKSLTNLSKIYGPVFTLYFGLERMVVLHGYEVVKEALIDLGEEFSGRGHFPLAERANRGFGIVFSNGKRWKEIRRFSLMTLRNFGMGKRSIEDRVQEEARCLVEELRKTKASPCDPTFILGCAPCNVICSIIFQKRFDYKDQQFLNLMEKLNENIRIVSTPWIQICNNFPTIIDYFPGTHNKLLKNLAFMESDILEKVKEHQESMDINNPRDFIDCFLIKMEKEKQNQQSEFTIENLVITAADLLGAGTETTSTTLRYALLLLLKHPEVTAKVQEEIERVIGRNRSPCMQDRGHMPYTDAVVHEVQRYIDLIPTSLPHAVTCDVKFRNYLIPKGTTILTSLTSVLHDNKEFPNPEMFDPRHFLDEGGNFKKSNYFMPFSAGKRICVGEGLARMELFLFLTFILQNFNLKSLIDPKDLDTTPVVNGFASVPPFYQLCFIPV
# CYP2C19 activ = increases human CYP2C19 enzyme activity. P33261. recombinant CYP2C19, luciferin-H EGE luminescence; active compounds read high; 0 = fully inhibited enzyme, 1 = untreated enzyme. activation factor at 5 µM. 96,000 tested, under 10 active;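 active means activation factor of at least 2 at 5 µM in the primary screen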;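 further: 0 = wells with 2.5 mM tranylcypromine and 1 = vehicle-only wells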
# sEH inh = blocks human soluble epoxide hydrolase activity; recombinant human sEH enzymatic activity assay; inhibition, % at 2 µM; P34913; actives 0.34% (n = 91,000); in the data active means inhibition above about 80%
# CYP2C9 inh = blocks human cytochrome P450 2C9; CYP2C9 Supersomes, luciferin-H conversion, luminescence; actives 20% (n = 96,000); inhibition, % at 5 µM; P11712; AID 777;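 active means blocking of liver enzyme CYP2C9 beyond about 50% at 5 µM, limit read from the data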
# sEH act = soluble epoxide hydrolase (human) activation; P34913; purified human sEH enzymatic activity, activator screen; activation, % at 2 µM; actives 0.04% (n = 91,000); in the data active means activation above about 37%
# CYP2C9 act = activators of human CYP2C9. recombinant CYP2C9, luciferin-H conversion, luminescence; active compounds read high; factor 1 = untreated enzyme, 0 = blocked. activation factor at 5 µM. actives 1.4% (n = 96,000). AID 1024;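 active means activation factor of 2 or more for CYP2C9 at a 5 µM dose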;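 further: 0 = sulfaphenazole-blocked wells and 1 = vehicle-only wells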
# The depositor's hits bear a star; nt = not tested or not shown. Most compounds without a hit are left out; they make up all but 27% or so of the library.
SMILES,CYP2C19 inhib,CYP2C19 activ,sEH inh,CYP2C9 inh,sEH act,CYP2C9 act
COC(=O)c1cc(CC(=O)c2ccc(O)cc2O)c(C)o1,93.6*,0.1,12.7,53.6*,-11.0,0.5
COc1ccc(CNC(=O)CS(=O)Cc2nc(-c3ccccc3C)oc2C)cc1 (stereo not given),91.0*,0.1,nt,75.1*,nt,0.2
CCCCNC(=O)CN(CCc1ccccc1)S(C)(=O)=O,71.9*,0.3,13.2,25.4,-10.5,0.7
NC(=O)c1ccccc1NC(=O)/C=C/C(=O)O,6.9,0.9,16.7,2.5,-14.4,1
CCn1c(SCC(=O)OCc2ccccc2)nnc1-c1ccco1,12.3,0.9,-8.2,7.4,8.3,0.9
O=C(NCc1cccnc1)c1cccc(NC(=O)c2ccco2)c1,nt,nt,4.0,nt,-1.4,nt
O=C(O)c1cccc(NC(=O)C2CCCO2)c1 (stereo not given),-7.0,1.1,-5.7,-1.1,2.0,1
Cc1ccc(S(=O)(=O)N2CCOCC2)cc1C(=O)NCc1ccc2c(c1)OCO2,24.6,0.8,12.0,48.0,-8.8,0.5
Cc1ccc(Nc2nnc(SCC(=O)Nc3ccc(S(=O)(=O)N4CCOCC4)cc3)s2)cc1,-20.4,1.2,7.2,74.4*,-7.1,0.3
COc1ccc(C(=O)Nc2nnc(-c3ccco3)s2)cc1,54.3*,0.5,-9.1,16.9,10.1,0.8
Cc1oc(=O)c(NC(=O)c2cccc(Cl)c2)cc1C(=O)c1ccccc1,24.9,0.8,16.8,5.8,-14.4,0.9
O=C(Cc1ccc(Cl)cc1)Nc1ccc(N2CCN(C(=O)c3ccco3)CC2)c(Cl)c1,92.2*,0.1,86.0*,96.8*,-85.8,0
Cc1cccc(S(=O)(=O)C(C#N)c2nc3ccccc3nc2N2CCOCC2)c1 (stereo not given),29.4,0.7,-6.0,56.4*,3.2,0.4
CC(C)(C)NC(=O)c1ccc2c(c1)C(=O)N(C1CCCCC1)C2=O,56.7*,0.4,2.1,39.1,-0.6,0.6
Cc1cc(C)n(-c2nc3ccccc3c3nc(C)nn23)n1,-5.7,1.1,nt,7.0,nt,0.9
O=C(CSc1ccc2nnc(-c3ccccn3)n2n1)Nc1ccc2c(c1)OCCO2,27.4,0.7,0.6,65.5*,-1.3,0.3
Cc1ccc(S(=O)(=O)NC(=O)NCc2ccccn2)cc1,0.0,1,10.5,4.8,-11.9,1
S=c1nc(-c2ccccc2Br)[nH][nH]1,nt,nt,14.2,nt,-14.5,nt
O=C(c1ccco1)N1CCN(c2ncnc3c2cnn3-c2ccccc2)CC1,27.1,0.7,-0.7,15.4,2.3,0.8
CC1CCCCC1NC(=O)CSc1nc2ccccc2c(=O)n1Cc1ccco1 (stereo not given),13.5,0.9,nt,4.5,nt,1
COCCCNC(=O)CCn1c(=O)c2ccccc2n(CC(=O)Nc2ccccc2C)c1=O,-8.7,1.1,nt,40.9,nt,0.6
Cc1ccc(-c2nc3sc4c(N)ncnc4c3c3c2CCCC3)cc1,-0.8,1,-20.0,11.3,20.3,0.9
O=C1c2ccccc2C(Nc2ccc(S(=O)(=O)N3CCOCC3)cc2)N1c1ccccn1 (stereo not given),34.1,0.7,-1.5,77.2*,0.7,0.2
CCC(=O)Nc1nc2c(OC)ccc(OC)c2s1,-6.8,1.1,-5.8,2.2,4.5,1
COc1cc(NC(=O)c2ccccc2Cl)ccc1NC(=O)c1ccco1,31.4,0.7,-8.8,11.9,10.8,0.9
SMILES,CYP2C19 inhib,CYP2C19 activ,sEH inh,CYP2C9 inh,sEH act,CYP2C9 act
CCn1c(CCC(=O)Nc2cc(F)ccc2C)nc2cc(S(=O)(=O)N(C)C)ccc21,16.2,0.8,nt,79.5*,nt,0.2
CCOC(=O)c1ccccc1NC1c2ccccc2C(=O)N1c1cc(C)ccn1 (stereo not given),96.4*,0,11.1,82.7*,-13.4,0.2
Cc1cc(Cl)cc(C)c1OCCCCN1CCOCC1,54.1*,0.5,12.6,-0.3,-10.0,1
COc1ccc(C(=O)NCCc2cn3ccc(C)cc3n2)cc1,74.6*,0.3,-4.4,24.4,3.3,0.8
O=C(Cc1ccccc1)NCCCc1ccccc1,67.7*,0.3,26.3,36.3,-25.6,0.6
CC(=C\C(=O)O)/C(=C/c1ccccc1)C(=O)O,3.9,1,-23.3,-27.6,21.2,1.3
CC(C)CN(C(=O)COC(=O)CCc1c[nH]c2ccccc12)C1CCS(=O)(=O)C1 (stereo not given),15.5,0.8,18.0,-123.8,-19.1,2.2*
CC1CCC(=C(C#N)c2nc(-c3cc4ccccc4oc3=O)cs2)CC1 (stereo not given),36.9,0.6,-2.6,88.0*,0.7,0.1
Cn1c(=O)n(Cc2ccccc2)c(=O)c2c1nc1n2CCS1,57.0*,0.4,-12.4,85.1*,10.7,0.1
c1c2c(cc3sc(N4CCCCC4)nc13)OCO2,84.0*,0.2,nt,17.8,nt,0.8
CCOC(=O)C1Cc2c([nH]c3ccccc23)C(C)N1 (stereo not given),81.8*,0.2,3.1,-11.3,-1.2,1.1
CCOC(=O)c1c(NC(=O)CCN2C(=O)c3ccccc3C2=O)sc(C(=O)OC(C)C)c1C,22.6,0.8,-26.7,60.0*,29.2,0.4
CN1CCc2c(c3c(n2C)CCN(C)[C@H]3c2ccccc2F)[C@@H]1c1ccccc1F,5.5,0.9,16.5,27.2,-14.2,0.7
O=C1N/C(=N\N=C\c2cccnc2)SC1Cc1ccc(SC(F)F)cc1 (stereo not given),2.3,1,-4.5,52.8*,2.4,0.5
COc1ccc(S(=O)(=O)N2Cc3ccccc3CC2C(=O)Nc2nccs2)cc1 (stereo not given),92.9*,0.1,3.0,nt,-4.1,nt
O=[N+]([O-])c1ccc(Cl)c(/C=N/N2CCN(C3c4ccccc4-c4ccccc43)CC2)c1,-1.1,1,2.1,-6.3,2.0,1.1
CC(C)(C)c1cn(-c2ccc(Cl)cc2)c(=S)[nH]1,73.4*,0.3,6.6,27.0,-7.8,0.7
COc1cccc(CNCCNC(=O)c2ccco2)c1OC,0.7,1,2.9,3.2,-4.6,1
COc1ccc(C2/C(=C(/O)c3ccc(Cl)cc3)C(=O)C(=O)N2CCN2CCOCC2)c(OC)c1 (stereo not given),-8.4,1.1,4.6,16.3,-4.5,0.8
CCOc1ccccc1N(C(=O)CNC(=O)c1ccco1)C(C(=O)NC(C)(C)C)c1ccncc1 (stereo not given),38.5,0.6,-0.8,30.5,2.3,0.7
CCn1c(COc2ccc(C)cc2)nnc1SCC(=O)Nc1ccc2c(c1)OCCO2,8.6,0.9,-5.8,28.1,7.3,0.7
COCCn1c(=O)[nH]c2cc(C(=O)NCC3CCCO3)ccc2c1=O (stereo not given),-4.1,1,nt,1.7,nt,1
CCOC(=O)COc1ccc2c(c1)c(C(=O)OCC)c(C)n2CC,80.3*,0.2,-4.8,40.3,4.0,0.6
O=C(NNC(=S)NC(=O)c1cccnc1)c1ccc(Cl)cc1,2.0,1,-2.7,63.2*,0.7,0.4
O=S1(=O)Nc2c(ccc3cccnc23)-c2ccccc21,4.4,1,nt,64.7*,nt,0.4
